Results on 53 molecules are retold here after PubChem BioAssay AID485360 (National Center for Advancing Translational Sciences (NCATS), 2010).

Screen size: about 230,000 compounds; about 1,500 (0.65%) were called active. Not shown: some 3% with an inconclusive outcome. What follows is part of a selection rich in actives, with near analogues and random picks from the rest. Entries that show only a call come without a potency. Values without a mark were called inactive. Calls follow the shape of the dose curve; as a rule, active = well fitted inhibition curve with a large enough effect; inconclusive = small, poorly fitted or top-dose-only effect; inactive = no such curve, though single readings can be large or run the other way.
Potency is read from the fitted curve at half-maximal effect.

The target in this assay is Lethal(3)malignant brain tumor-like protein 1 (Homo sapiens) (UniProt Q9Y468). As to the kind of experiment: qHTS Assay for the Inhibitors of L3MBTL1. Also: nearly all actives have a fitted effect of over 60% in size. The following applies: AlphaScreen L3MBTL1–H3K9me1 peptide binding; series mostly up to 57.1 µM. The method in brief: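 L3MBTL1 50 nM + b-AHA-H3(1-15)K9me1 75 nM, 30 min RT; compound added, 30 min RT; streptavidin donor/Ni-chelate acceptor beads 10 ug/mL each final, 30 min RT dark; AlphaScreen read.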
Lethal(3)malignant brain tumor-like protein 1 (Homo sapiens), sequence (Q9Y468 whole entry, looked up): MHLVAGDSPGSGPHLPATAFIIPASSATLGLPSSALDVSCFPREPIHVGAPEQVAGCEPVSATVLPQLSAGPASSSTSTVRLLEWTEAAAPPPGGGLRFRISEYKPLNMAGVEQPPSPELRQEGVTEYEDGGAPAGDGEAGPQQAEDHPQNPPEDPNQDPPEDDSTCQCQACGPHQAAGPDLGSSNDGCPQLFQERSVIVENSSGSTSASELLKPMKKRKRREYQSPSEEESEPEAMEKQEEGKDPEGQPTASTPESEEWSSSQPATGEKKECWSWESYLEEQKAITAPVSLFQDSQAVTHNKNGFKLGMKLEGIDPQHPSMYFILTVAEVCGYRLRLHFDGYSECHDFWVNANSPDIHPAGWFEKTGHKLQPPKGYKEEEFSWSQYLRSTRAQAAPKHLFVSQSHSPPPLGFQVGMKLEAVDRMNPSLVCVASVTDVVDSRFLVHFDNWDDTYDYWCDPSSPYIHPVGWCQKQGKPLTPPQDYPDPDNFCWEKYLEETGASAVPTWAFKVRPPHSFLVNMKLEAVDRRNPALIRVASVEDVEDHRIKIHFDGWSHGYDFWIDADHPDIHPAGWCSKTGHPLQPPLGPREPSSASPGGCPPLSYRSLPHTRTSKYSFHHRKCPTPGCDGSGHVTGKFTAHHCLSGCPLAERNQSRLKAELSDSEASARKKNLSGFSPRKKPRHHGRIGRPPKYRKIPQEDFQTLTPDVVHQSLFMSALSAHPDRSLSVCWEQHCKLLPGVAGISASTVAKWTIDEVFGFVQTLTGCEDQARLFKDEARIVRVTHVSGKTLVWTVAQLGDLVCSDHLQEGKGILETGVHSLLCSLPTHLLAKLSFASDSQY
For orientation: In qHTS, concentration-response curves come from the screen itself.
`CC(C)c1ccc(Nc2ncccc2C#N)cc1`: the Potency entry was “inactive”. Still for that read-out and setting: with `O=C(COC(=O)CSc1ccccc1)Nc1ccc(F)cc1F` the entry was “inactive”; with `CC(=O)C[C@H](O)CC(=O)[C@@H]1OC(=O)[C@@H](C)C/C=C\Cc2ccccc21`, “inactive”; with `Cc1ccc(N=C2NC(=O)/C(=C/C=C/c3ccco3)S2)cc1C`, 22.4 µM (active).

As for `Nc1ccc(Nc2cc(O)c3ncccc3c2)cc1`, the Potency was 11.2 µM (active). Same read-out and setting: with `O=S(=O)(c1ccccc1)N1CCC(c2ccccc2)CC1` the entry was “inactive”; with `CC(NC(=O)c1ccccc1C(=O)O)c1ccc(-n2ccnc2)cc1` (stereo not drawn), “inactive”; with `Cc1cc(=O)[nH]c(Nc2cccc(Br)c2)n1`, “inactive”. On to `CCOc1ccc(NC(=O)c2ccc(NC(=O)COC(=O)c3ccc(NC(=O)CC#N)cc3)cc2)cc1`, for which the Potency was 1.58 µM (active). In the case of `CCc1nnc(NC(=O)Cc2cccs2)s1`, the Potency result was “inactive”. Same read-out and setting: with `CC(=O)N(O)CCCCCNC(=O)CCC(=O)N(O)CCCCCNC(=O)CCC(=O)N(O)CCCCCNC(=O)CCC(=O)O` the entry was “inactive”. Take `CC1CN(C(=O)c2ccc([N+](=O)[O-])s2)CC(C)O1` (stereo not drawn): the Potency entry was “inactive”. On to `CCOC(=O)[C@@H]1[C@H]2COc3cc(OC)ccc3[C@@H]2N2C(=O)N(c3cccc(C)c3)C(=O)[C@@]12C`, for which the Potency result is “inactive”. The same measure, in the same setting: with `COc1ccccc1-c1sc2ccccc2c1C#CC1(O)CCCCC1` the entry was “inactive”. Same read-out and setting: with `CC(OC(=O)c1ccc([N+](=O)[O-])cc1)C(=O)NCC1CCCCC1` (stereo not drawn) the entry was “inactive”; with `CCCc1nc2c(c(=O)c3ccccc3n2C)c(=O)n1-c1cc(C)cc(C)c1`, “inactive”. Still for that read-out and setting: with `CC(C)(C)OC(=O)NCCCCCNC(=O)c1[nH]cnc1C(=O)Nc1nccs1` the figure was 28.2 µM (active).

On to `CSc1nnc(SCc2nc3sc(C(=O)O)c(C)c3c(=O)[nH]2)s1`, for which the Potency is 3.16 µM (active). Same read-out and setting: with `Cc1ccsc1C(=O)N/N=C/c1ccc([N+](=O)[O-])cc1` the entry was “inactive”; with `CC1(c2ccccc2)NC(=O)N(CC(=O)N2CC(=O)Nc3ccccc32)C1=O` (stereo not drawn), “inactive”; with `Cc1cc(C(=O)COc2ccccc2Cl)c(C)n1C1CC1`, “inactive”. On the same count and under the same terms, with `COc1ccc(N=C(C)c2sc3ccccc3c2O)cc1` the entry was “inactive”; with `O=C(O)c1cccc(N2C(=O)Nc3ccccc3N2O)c1`, “inactive”.

Turning to `COc1ccc(-c2nnc(SC(C)C(=O)NC3CC3)o2)cc1` (stereo not drawn), the Potency entry is “inactive”. On the same count and under the same terms, with `Cc1cccc(N=C2SC(C)CN2C(=O)CN2C(=O)NC3(CCCC3)C2=O)c1` (stereo not drawn) the entry was “inactive”; with `COC(=O)c1ccc(CNC(=O)c2ccc(S(=O)(=O)N3CCCCCC3)cc2)cc1`, “inactive”. On the same count and under the same terms, with `Cc1nc2ccccc2c(=O)n1Cc1ccc([N+](=O)[O-])cc1` the entry was “inactive”. For `COc1ccc(S(=O)(=O)N2CCCCC2)cc1NC(=O)COc1ccccc1`, the Potency result was “inactive”. Turning to `Cn1cccc1/C=C1\SC(=O)N(CC(=O)Nc2ccc(F)cc2)C1=O`, the Potency result is “inactive”. On the same count and under the same terms, with `O=C(NCc1ccccn1)c1cc(-c2ccccc2Cl)on1` the entry was “inactive”; with `Cc1ccc(NC(=O)CCNC(=O)c2ccc([N+](=O)[O-])cc2)cc1S(=O)(=O)N1CCOCC1`, “inactive”; with `COc1ccccc1C(CNC(=O)c1cccc(S(=O)(=O)Nc2ccc(F)cc2)c1)N(C)C` (stereo not drawn), “inactive”. Still for that read-out and setting: with `CCCCOC(=O)Nc1nnc(CC(=O)NCc2ccccc2)s1` the entry was “inactive”.

On to `COc1ccc(Cc2nnc(NC(=O)c3ccc(OC)cc3OC)s2)cc1`, for which the activity, negative = inhibition was 1.66% [at 2.29 µM]. Regarding `Oc1ccc(N=Nc2nccs2)c(O)c1`, the Potency is 25.1 µM (active). The same measure, in the same setting: with `CC(=O)c1c(C)[nH]c(C(=O)COc2ccc3c(C)cc(=O)oc3c2)c1C` the entry was “inactive”; with `O=C1CCCC(O)=C1N=Nc1ccc2ncsc2c1`, 25.1 µM (active). Still for that read-out and setting: with `CCN(CC)C(CNC(=O)CSc1nnnn1-c1cccc(F)c1)c1ccco1` (stereo not drawn) the entry was “inactive”. Consider `COCCCn1c2nc3ccccc3nc2c2c(=O)n(Cc3ccc(Cl)cc3)c(C)nc21`, for which the Potency entry is “inactive”.

For `CC[C@]12c3[nH]c4ccc(OC)cc4c3CCN1C(=O)C(CC(=O)NCCN1CCOCC1)C[C@@H]2C(=O)N1CCN(C(=O)C2CC2)CC1` (stereo partly drawn), the Potency result was “inactive”. Same read-out and setting: with `CCOc1ccccc1/C=c1\sc2nc(-c3ccco3)nn2c1=O` the figure was 15.8 µM (active). Still for that read-out and setting: with `CCOC(=O)C(Cc1ccc(N)cc1)N1C(=O)c2ccccc2C1=O` (stereo not drawn) the entry was “inactive”; with `COc1cc(C=NNC(=O)c2cccnc2)ccc1OC(=O)c1ccccc1F`, “inactive”; with `O=C(COc1coc(CN2CCN(c3ccccc3)CC2)cc1=O)N1CCc2ccccc21`, “inactive”.

Consider `O=c1ccc2c(-c3ccccc3S(=O)(=O)O)c3ccc(O)c(O)c3oc-2c1O`, for which the Potency was 0.251 µM (active). On the same count and under the same terms, with `O=C(N/N=C/c1c(Cl)[nH]c2ccccc12)c1sc2ccccc2c1Cl` the entry was “inactive”; with `COc1ccc2c(C(=O)c3ccc(C)cc3)n(CCC(N)=O)[n+]([O-])c2c1`, “inactive”; with `Cn1nnnc1SCC(=O)Nc1cccc(S(=O)(=O)N2CCCCC2)c1`, “inactive”. Still for that read-out and setting: with `Cc1csc(SCC(=O)N(c2ccccc2)C(C)C)n1` the entry was “inactive”; with `O=C(COC(=O)COc1cc(Cl)c(Cl)cc1Cl)NC1CC1`, “inactive”; with `O=C1CSc2ccc(C(=O)NCc3ccccn3)cc2N1`, “inactive”.

For the molecule `Cc1ccc(C2(C)NC(=O)N(CC(=O)N3CC(=O)Nc4ccccc43)C2=O)cc1` (stereo not drawn), the Potency entry is “inactive”.

As for `CCCCN1C(=O)C(C)=C(C)C1OCCc1ccc(OC)c(OC)c1` (stereo not drawn), the activity, negative = inhibition was 0.955% [at 2.29 µM].
